Test results published in PubChem BioAssay AID1347434 (National Center for Advancing Translational Sciences (NCATS), 2020).
Among all 1,200 compounds or so, about 30 (2%) were called active. Another 23% or so got no clear call; they are omitted. The sample as a whole holds a higher share of actives than the screen did. A number with no mark means an inactive call. Calls come from the whole dose curve; as a rule, active = well fitted inhibition curve with a large enough effect; inconclusive = small, poorly fitted or top-dose-only effect; inactive = flat fitted curve, though single readings scatter.

What follows are molecules tested against Single-stranded DNA cytosine deaminase (Homo sapiens) (UniProt Q9GZX7) (assay: Confirmatory qHTS assay for inhibitors of Activation Induced Cytidine Deaminase (AID): AID signals). Settings: recombinant AID, FRET deamination/UDG coupled fluorescence, 4 h; series mostly up to 115 µM; activity, negative = inhibition: at the top concentration.
Sequence of Single-stranded DNA cytosine deaminase (Homo sapiens) (Q9GZX7 whole entry, looked up): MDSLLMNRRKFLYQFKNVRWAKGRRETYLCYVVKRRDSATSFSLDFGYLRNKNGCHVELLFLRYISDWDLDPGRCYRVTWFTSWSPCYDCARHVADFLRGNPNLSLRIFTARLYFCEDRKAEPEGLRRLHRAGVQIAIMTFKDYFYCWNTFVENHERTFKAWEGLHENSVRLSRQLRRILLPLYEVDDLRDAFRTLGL
From the text: Assay Provider (PI) Patricia Gearhart Ph.D. National Institute on Aging National Institute of Health (NIH), Bethesda, MD Assay Provider (PI) Rahul Kohli Ph.D. Perelman School of Medicine University of Pennsylvania, Philadelphia, PA Activation-Induced Deaminase (AID) is a cytosine deaminase which converts cytosine into uracil within stretches of ssDNA. The presence of uracil in DNA initiates a cascade of mutagenic DNA repair to introduce point mutations and DNA double strand breaks. Specific targeting of AID to the immunoglobulin heavy chain loci (Igh) promotes mutagenesis in the antibody variable region for somatic hypermutation (SHM) or switch regions leading to class switch recombination (CSR). However, AID also plays a role in accumulating unnecessary mutations across the genome. Mis-targeting of AID results in the initiation of tumor development and leads to greater drug resistance among cancer cells when continually expressed. To identify an AID inhibitor, a small molecule library will be screened in collaboration with NCATS core facility at NIH. To confirm biological function, inhibitors will be examined in an in vitro murine B-cell activation assay and subsequent secondary validation screens. Top molecules will be further screened to identify inhibitory efficacy against a wild type primary splenocytes assay. Using these approaches, we hope to identify a small molecule with great efficacy and low toxicity for use as a molecular probe to further characterize AID's intricacies, or even as a therapeutic. A FRET based analysis of cytosine deamination, was developed to identify potential inhibitors of AID catalytic activity. This screen has two signal output, Read 1 evaluates the AID inhibition response. The second readout (Read 2) evaluates UDG response and is uses as a counterscreen to exclude false positive inhibitors. Inhibition in AID and inactivity in the UDG signal is the desired outcome for this assay.
PROTOCOL TABLE SEQUENCE No. (e.g., 1, 2, 3, etc.); […] (e.g., Cells, Incubation, Reagent, etc.); VALUE; DESCRIPTION 1a; Reagent; 3 uL; [4/3x] 1 uM AID/2.67 U/mL UDG 1b; Reagent; 3 uL; 2 U/mL UDG 1c; Reagent; 3 uL; 1 uM AID 2a; Compound; 46 nL; Follow-up plates (0.64 uM - 10 mM) 2b; Control; 46 nL; ATA (16.4 nM - 10 mM) 3; Time; 10 min; incubation at room temperature 4; Reagents; 1 uL; [4x] 250 nM DJC20 / 250 nM DJC23 [Substrate] 5; Time; 4 hr; incubation at room temperature 6; Reagent; 4 uL; [2x] 250 mM NaOH 7; Time; 15 sec; centrifuge at 1000 rpm 8; Time; 30 min; incubation at room temperature 9a; Detection; fluorescence (Read 1: AID); EnVision (PerkinElmer) plate reader, 540 excitation and 590 emission filters 9b; Detection; fluorescence (Read 2: UDG); EnVision (PerkinElmer) plate reader, 560 excitation and 665 emission filters NOTES (numbers refer to sequence above) 1a; Reagents were dispensed in a medium-binding black solid-bottom Greiner plates (789176F) using a BioRptr liquid dispenser. Dispense 3 uL of [4/3x] 1 uM AID (provided by Kohli lab) and [4/3x] 2 U/mL UDG (NEB M0280L) into columns 1, 2, 5 to 48. 1b; Dispense 3 uL of [4/3x] 2 U/mL UDG into column 3. 1c; Dispense 3 uL of [4/3x] 1 uM AID into column 4. 2a; Compound ([…] [uM]: 0.64; 3.2; 16; 80; 400; 2,000; 10,000; 20,000) double pin-transferred (Dip Factor = 2) using the Kalypsys (Wako USA) pintool equipped with a 1536 pinhead for a final concentration range of 7.32 nM - 114 uM. 2b; 10 mM Aurintricarboxylic Acid (Sigma A1895) (ATA, 8-point, n = 2, 1:2.5 dilution in column 2) double pin-transferred (Dip Factor = 2) using the Kalypsys (Wako USA) pintool equipped with a 1536 pinhead for a [final] range of 186 nM - 114 uM. 3; Room temperature incubation. 4; Dispense 1 uL of substrate mixture from the Kohli lab [4x] […] DJC20 and [4x] 250 nM DJC23 into columns 1 to 48 . 5; Room temperature incubation. 6; Dispense 4 uL of […] [2x] 250 mM NaOH into columns 1 to 48. 7; Centrifugation step to remove bubbles. […]
% is set by controls: 0 for no effect and ±100 for the full control effect; potency is the fitted concentration of half-maximal effect.

SMILES | Potency | activity, negative = inhibition [%]
O=C(c1ccc2c(c1)N(Cc1ccc(F)cc1)C(=O)c1ccccc1S2)N1CCC2(CC1)OCCO2 |  | -3.59
CC(=O)c1c(O)c(C)c(O)c(Cc2c(O)c3c(c(C(=O)/C=C/c4ccccc4)c2O)OC(C)(C)C=C3)c1O | 14.1 µM (active) | 
Cc1c(C(c2ccc(Cl)cc2Cl)c2c(O)c3ccccc3oc2=O)c(=O)n(-c2ccccc2)n1C (stereo unspecified) |  | -5.38
COc1ccc2c(c[n+](C)c3c4cc5c(cc4ccc23)OCO5)c1OC | 17.8 µM (active) | 
COc1cc(C(c2c(O)c3ccccc3oc2=O)c2c(C)n(C)n(-c3ccccc3)c2=O)ccc1O (stereo unspecified) |  | 12
NC(Cc1cc(O)c(O)cc1O)C(=O)O (stereo unspecified) | 22.4 µM (active) | 
Cc1cccc(-c2nc(CN3C(=O)CN=C(c4ccccc4)c4ccccc43)c(C)o2)c1 |  | -12
O=C(Nc1cc(C(F)(F)F)cc(C(F)(F)F)c1)c1cccn(Cc2ccccc2Cl)c1=O |  | -4.96
Cc1cccc(CN2C(=O)CN=C(c3ccccc3)c3cc(Cl)ccc32)c1 |  | -12.3
Cc1ccccc1CN1C(=O)C(C)N=C(c2ccccc2)c2ccccc21 (stereo unspecified) |  | -4.23
O=S1(=O)N(CCN2CC=C(c3c[nH]c4cc(F)ccc34)CC2)c2cccc3c2N1CCC3 |  | 8.33
Cc1ccc(NC(=O)N(Cc2ccc3c(c2)OCO3)C2CCN(Cc3ccccc3)CC2)cc1C |  | -20.4
CCCC1=Nc2cc(C(=O)NCCCN(CC)CC)ccc2Sc2ccccc21 |  | 1.24
CN1CC[C@@]2(C)c3cc(O)ccc3N(C)C12 (stereo partly specified) | 22.4 µM (active) | 
Cc1ccccc1CN1C(=O)CN=C(c2ccccc2)c2cc(Cl)ccc21 |  | -6.78
NCC(O)c1cc(O)c(O)cc1F (stereo unspecified) |  | 25.8
